Assay outcomes deposited in PubChem BioAssay by several laboratories.
Hits are enriched below; roughly 3.8% of the tested compounds scored in any of these assays.
PAFAH1B2 FP inh: PAFAH1B2 enzyme inhibitors, primary screen, biochemical, fluorescence polarization, human. recombinant PAFAH1B2, FP-rhodamine activity probe. AID 492953, 2010. Platelet-activating factor acetylhydrolase IB subunit alpha2 (Homo sapiens), P68402. inhibition, % at 3.39 µM. 340,000 compounds, 1.2% hits;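 active means inhibition above the mean of all tested compounds plus 3 SD, cut at about 24% in these data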;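 further: 0% = enzyme with DMSO and 100% = wells lacking PAFAH1B2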
M18AAP inhibitor: PfM18AAP inhibitors, malaria aminopeptidase, primary screen, biochemical, QFRET, recombinant enzyme; H-Glu-NHMec fluorogenic cleavage; M18 aspartyl aminopeptidase (Plasmodium falciparum 3D7); 290,000 compounds, 1.2% hits; inhibition, % at 7.35 µM; AID 1822, 2009;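 active means inhibition above the campaign mean inhibition over all tested compounds plus 3 SD, cut at about 28% in these data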;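 further: 0% = plate median of test compound wells and 100% = 2 mM ZnCl2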
PAFAH1B3 FP inh: PAFAH1B3 enzyme inhibitors, primary screen, biochemical, fluorescence polarization, human; inhibition, % at 3.39 µM; 340,000 compounds, 0.28% hits; recombinant PAFAH1B3, FP-rhodamine probe; AID 492972, 2010; Platelet-activating factor acetylhydrolase IB subunit alpha1 (Homo sapiens), Q15102;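 active means inhibition above the screen-wide average of all tested compounds plus 3 SD, cut at about 25% in these data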;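 further: 0% = enzyme with DMSO only and 100% = wells lacking PAFAH1B3 protein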
Target sequence (Q15102 whole entry, looked up): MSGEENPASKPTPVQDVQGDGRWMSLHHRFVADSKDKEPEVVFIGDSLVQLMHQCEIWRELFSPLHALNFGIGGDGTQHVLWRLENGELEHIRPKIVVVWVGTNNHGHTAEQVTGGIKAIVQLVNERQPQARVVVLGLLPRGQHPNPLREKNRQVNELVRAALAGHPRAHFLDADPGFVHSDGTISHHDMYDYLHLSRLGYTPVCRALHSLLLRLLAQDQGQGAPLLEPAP
DSG3 Ab inh: inhibitors of pemphigus antibody binding to DSG3, primary screen, biochemical, bead-based, flow cytometry, scFv-GFP; Desmoglein-3 (Homo sapiens), P32926; DSG3-coupled beads, scFv-anti-DSG3-GFP binding; active compounds read low; binding (percent of control), % at 10 µM; 310,000 compounds, 0.48% hits;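 active means binding more than 3 SD below its plate's average and above zero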;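 further: hits lower antibody fragment binding to DSG3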
PAFAH2 inh: PAFAH2 enzyme inhibitors, primary screen, biochemical, fluorescence polarization, human; recombinant PAFAH2, FP-rhodamine activity probe; inhibition, % at 3.39 µM; 340,000 compounds, 0.99% hits; AID 492956, 2010;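 active means inhibition above the mean over all tested compounds plus 3 SD, cut at about 30% in these data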;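 further: inhibitors block probe labeling of enzyme so polarization drops; 0% = enzyme with DMSO and 100% = wells lacking PAFAH2 protein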
pPAFAH FP inh: pPAFAH enzyme inhibitors, primary screen, biochemical, fluorescence polarization, human | Platelet-activating factor acetylhydrolase (Homo sapiens), Q13093 | recombinant pPAFAH, FP-rhodamine probe fluorescence polarization | inhibition, % at 3.39 µM | 330,000 compounds, 1.5% hits | AID 463082, 2010;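 active means inhibition above the mean inhibition across the screen plus 3 SD, cut at about 25% in these data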;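 further: inhibitors block binding of the rhodamine activity-based probe so polarization drops; 0% = enzyme with DMSO and 100% = wells lacking pPAFAH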
Target sequence (Q13093 whole entry, looked up): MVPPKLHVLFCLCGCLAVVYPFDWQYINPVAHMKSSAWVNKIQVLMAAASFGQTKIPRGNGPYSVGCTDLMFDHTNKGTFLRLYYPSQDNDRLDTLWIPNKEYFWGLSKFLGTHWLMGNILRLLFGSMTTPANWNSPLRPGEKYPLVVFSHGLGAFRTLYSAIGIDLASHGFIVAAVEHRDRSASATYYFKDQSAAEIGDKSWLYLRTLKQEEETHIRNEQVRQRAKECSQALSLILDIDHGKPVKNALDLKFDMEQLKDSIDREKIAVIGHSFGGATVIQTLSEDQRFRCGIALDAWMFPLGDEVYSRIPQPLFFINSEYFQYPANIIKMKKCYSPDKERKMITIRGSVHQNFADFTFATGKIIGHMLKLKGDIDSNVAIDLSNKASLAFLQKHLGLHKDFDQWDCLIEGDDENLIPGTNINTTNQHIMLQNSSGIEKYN
Numbers without * were called inactive.

What do the screens show for `CC(=O)OCC1=C(C(=O)O)N2C(=O)C(NC(=O)c3ccc(COc4ccc(Cl)cc4)o3)C2SC1` (stereo unspecified)?
PAFAH1B2 FP inh: 25*; M18AAP inhibitor: 17; PAFAH1B3 FP inh: 2; DSG3 Ab inh: 93; PAFAH2 inh: 7; pPAFAH FP inh: 26*

How did O=S(=O)(c1ccc(Cl)cc1)N1CCCC(C(F)(F)F)C1 (stereo unspecified) do in these assays?
PAFAH1B2 FP inh: 30*; M18AAP inhibitor: 0; PAFAH1B3 FP inh: 5; DSG3 Ab inh: 98; PAFAH2 inh: 7; pPAFAH FP inh: 6

How did O=C(COC(=O)c1ccc(O)cc1)NCC1CCCO1 (stereo unspecified) do in these assays?
PAFAH1B2 FP inh: 1; M18AAP inhibitor: 2; PAFAH1B3 FP inh: 1; DSG3 Ab inh: 102; PAFAH2 inh: 18; pPAFAH FP inh: 1

Results for COc1cc(C2OCC3C(c4ccc(OC5OC(CO)C(O)C(O)C5O)c(OC)c4)OCC23)ccc1O (stereo unspecified) ?
PAFAH1B2 FP inh: 5; M18AAP inhibitor: 41*; PAFAH1B3 FP inh: 16; DSG3 Ab inh: 96; PAFAH2 inh: 6; pPAFAH FP inh: 13

What do the screens show for `CCCCCC(=O)N1C[C@@H](O)[C@H](n2cc(COC(=O)c3ccccc3)nn2)C[C@@H]1c1ccc(OC)cc1`?
DSG3 Ab inh: 100

Results for Cc1ccc(NS(=O)(=O)c2ccc(C(=O)NCCCN3CCCC3=O)cc2)cc1C ?
PAFAH1B2 FP inh: 1; PAFAH1B3 FP inh: 1; DSG3 Ab inh: 98; PAFAH2 inh: 6; pPAFAH FP inh: 31*

How did CCCOc1ccc(N2C(=O)CC(SCc3nc4ccccc4[nH]3)C2=O)cc1 (stereo unspecified) do in these assays?
PAFAH1B2 FP inh: 5; M18AAP inhibitor: -1; PAFAH1B3 FP inh: 1; DSG3 Ab inh: 95; PAFAH2 inh: -4; pPAFAH FP inh: 0

How did CCN(CC)S(=O)(=O)c1ccc(N/N=C/c2ccccc2OCC(=O)O)c([N+](=O)[O-])c1 do in these assays?
PAFAH1B2 FP inh: 9; M18AAP inhibitor: -13; PAFAH1B3 FP inh: 3; DSG3 Ab inh: 104; PAFAH2 inh: 9; pPAFAH FP inh: 30*

How did Nc1nc(NCc2cccs2)nn1-c1ccccc1 do in these assays?
PAFAH1B2 FP inh: 6; M18AAP inhibitor: 11; PAFAH1B3 FP inh: 7; PAFAH2 inh: 11; pPAFAH FP inh: -2

How did COc1ccc(C2=NS(=O)(=O)N(C)C(C(=O)NC3CCCCC3)=C2)cc1 do in these assays?
PAFAH1B2 FP inh: 0; M18AAP inhibitor: 4; PAFAH1B3 FP inh: -7; DSG3 Ab inh: -19*; PAFAH2 inh: -4; pPAFAH FP inh: -2

How did CC1Nc2ccccc2C(=O)N1NS(C)(=O)=O (stereo unspecified) do in these assays?
PAFAH1B2 FP inh: 3; M18AAP inhibitor: -3; PAFAH1B3 FP inh: 5; DSG3 Ab inh: 101; PAFAH2 inh: 21; pPAFAH FP inh: 28*

How did Oc1cc2c(cc1O)[C@@H](c1ccccc1)CNCC2 do in these assays?
PAFAH1B2 FP inh: 1; M18AAP inhibitor: 83*; PAFAH1B3 FP inh: 17; DSG3 Ab inh: 106; PAFAH2 inh: 0

Results for COc1ccccc1/C=N/NC(=O)c1ccc(CN2C(=O)c3cccc4cccc2c34)cc1 ?
PAFAH1B2 FP inh: -17; M18AAP inhibitor: -17; PAFAH1B3 FP inh: -29; DSG3 Ab inh: 65*; PAFAH2 inh: -37; pPAFAH FP inh: -17

What do the screens show for `CCOC(=O)N(C)C[C@@H]1OCc2cnnn2CCCC(=O)N([C@H](C)CO)C[C@@H]1C`?
DSG3 Ab inh: 104

Results for CCc1ccc(CNc2ccc(N3CCN(C(C)=O)CC3)cc2)cc1 ?
PAFAH1B2 FP inh: 0; M18AAP inhibitor: 19; PAFAH1B3 FP inh: -2; DSG3 Ab inh: 109; PAFAH2 inh: -8; pPAFAH FP inh: 30*

How did O=C1CCCC(O)=C1N=Nc1ccc(C(=O)O)cc1 do in these assays?
PAFAH1B2 FP inh: 39*; M18AAP inhibitor: 17; PAFAH1B3 FP inh: 50*; DSG3 Ab inh: 95; PAFAH2 inh: 52*; pPAFAH FP inh: 31*

How did N/C(Cc1cccc2ccccc12)=N\OC(=O)c1ccc(Br)o1 do in these assays?
M18AAP inhibitor: -1

Results for Cc1cc(C)n(-c2ccc(C(=O)OCC(=O)Nc3ccccc3[N+](=O)[O-])cc2)n1 ?
PAFAH1B2 FP inh: 2; M18AAP inhibitor: 3; PAFAH1B3 FP inh: 2; DSG3 Ab inh: 98; PAFAH2 inh: 11; pPAFAH FP inh: 17

Results for c1ccc(CN2CCC3(CC2)Nc2ccccc2CO3)cc1 ?
PAFAH1B2 FP inh: 1; M18AAP inhibitor: 10; PAFAH1B3 FP inh: 5; DSG3 Ab inh: 99; PAFAH2 inh: 2; pPAFAH FP inh: -4

Results for Cc1ccc(Cc2cnc(N3C(=N)SC(C)C3=O)s2)cc1 (stereo unspecified) ?
PAFAH1B2 FP inh: 75*; M18AAP inhibitor: -5; PAFAH1B3 FP inh: -6; DSG3 Ab inh: 128; PAFAH2 inh: 13; pPAFAH FP inh: 25*

What do the screens show for `Clc1ccccc1-c1nnc2n1CCCCC2`?
PAFAH1B2 FP inh: 1; M18AAP inhibitor: -1; PAFAH1B3 FP inh: 3; DSG3 Ab inh: 111; PAFAH2 inh: -6; pPAFAH FP inh: 5

Results for CCOC(=O)C1CCN(C(=O)Nc2ccc3c(c2)nc(C)n3C)CC1 ?
PAFAH1B2 FP inh: 4; M18AAP inhibitor: 6; PAFAH1B3 FP inh: 10; DSG3 Ab inh: 122; PAFAH2 inh: -8; pPAFAH FP inh: -1

What do the screens show for `O=C(Nc1cc(Cl)ccc1Oc1ccccc1)c1cnccn1`?
PAFAH1B2 FP inh: 3; M18AAP inhibitor: -6; PAFAH1B3 FP inh: 1; DSG3 Ab inh: 66*; PAFAH2 inh: -1; pPAFAH FP inh: 6

Results for Cc1ccc(-n2c(CCC(=O)O)ccc2-c2cccs2)cc1C ?
PAFAH1B2 FP inh: 6; M18AAP inhibitor: -4; PAFAH1B3 FP inh: 8; DSG3 Ab inh: 98; PAFAH2 inh: 10; pPAFAH FP inh: 29*

What do the screens show for `O=C(CCNS(=O)(=O)c1ccc(Br)cc1)NCCCSc1ccccc1`?
PAFAH1B2 FP inh: 26*; PAFAH1B3 FP inh: 1; DSG3 Ab inh: 103; PAFAH2 inh: 6; pPAFAH FP inh: 7

Results for CN1CCCc2cc(C=O)ccc21 ?
PAFAH1B2 FP inh: 10; M18AAP inhibitor: 5; PAFAH1B3 FP inh: 5; DSG3 Ab inh: 101; PAFAH2 inh: 6; pPAFAH FP inh: 1

How did COc1ccc(CC(=O)Nc2cccc(S(=O)(=O)N3CCCC3)c2)cc1OC do in these assays?
PAFAH1B2 FP inh: 0; PAFAH1B3 FP inh: 4; PAFAH2 inh: -2; pPAFAH FP inh: -1

What do the screens show for `O=C(c1ccccc1)N(CCCl)C(=O)N(CCCl)C(=O)c1ccccc1`?
DSG3 Ab inh: 100
